In the library only some 4.7% were active in any assay of this set; here they are far more common.
TRHR ag: agonists of human TRH receptor | AID 493084 | TRHR cells, calcium flux fluo-8, FDSS agonist mode | activation, % at 2 µM | P34981 | 360,000 tested, 0.18% active
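Steps: seed TRHR cells overnight; add fluo-8 no-wash Ca dye, RT 30 min–1.5 h; record 10 s baseline; pin-transfer compounds; monitor fluorescence 1 cycle/s for the agonist window. Calcium increases flag candidate agonists.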
D1 ag: activates the human D1 dopamine receptor. P21728. HEK293 T-REx D1 cells, calcium flux, agonist mode. activation, % at 2 µM. 360,000 tested, 1% active. AID 504660
Target sequence (P21728 whole entry, looked up): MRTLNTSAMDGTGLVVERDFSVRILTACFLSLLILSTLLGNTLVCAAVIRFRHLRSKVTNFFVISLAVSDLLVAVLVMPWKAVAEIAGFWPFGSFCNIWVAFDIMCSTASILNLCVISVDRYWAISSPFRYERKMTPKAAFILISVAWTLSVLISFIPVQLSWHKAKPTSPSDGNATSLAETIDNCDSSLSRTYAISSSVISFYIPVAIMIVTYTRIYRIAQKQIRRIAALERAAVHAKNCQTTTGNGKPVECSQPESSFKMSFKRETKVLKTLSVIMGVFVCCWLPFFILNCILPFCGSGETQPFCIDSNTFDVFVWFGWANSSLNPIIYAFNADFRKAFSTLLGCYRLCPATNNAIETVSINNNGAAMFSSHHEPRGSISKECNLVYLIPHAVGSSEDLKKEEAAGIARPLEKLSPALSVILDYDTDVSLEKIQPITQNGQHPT
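Tetracycline-induced HEK293 TREx D1 cells, force-coupled to calcium signalling, were dye-loaded with a no-wash calcium kit. Compound was pin-added after a 10 s baseline. Fluorescence was read kinetically at 1 cycle/s for 180 s, with calcium rises flagged as agonism.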
D1 PAM: human D1 dopamine receptor positive modulation; potentiation, % at 10 µM; 360,000 tested, 0.036% active; HEK293 TREx D1 cells, calcium flux, dopamine EC20 potentiation; in the data active means potentiation above about 30%
D1 antag: blocks dopamine activation of the human D1 receptor; 360,000 tested, 3.2% active; P21728; HEK293 TREx D1 cells, calcium flux, dopamine EC80; stronger effect = lower value; activity change, negative = inhibition, % at 10 µM; in the data active means activity change below about -30%
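Cells carrying a force-coupled, tetracycline-inducible human D1 receptor report calcium flux. Each well gets a 10 s baseline, compound with 180 s monitoring, then an EC80 dopamine stimulus with a second 180 s kinetic read.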
TRHR PAM: allosterically enhances the human TRH receptor | TRHR cells, fluo-8 calcium fluorescence, EC20 TRH enhancement | P34981 | 360,000 tested, 0.66% active | enhancement, % at 2 µM | AID 493056; in the data active means enhancement above about 30%
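Enhancer read-out: after compound pinning and an initial kinetic agonist-mode read, an EC20 of TRH (10 nM final) was injected and fluo-8 calcium signal (Ex 480/Em 530) followed at 1 s/cycle for 100 cycles in TRHR-expressing cells.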
Of the large screens only hits and unclear results are named; the others gave an inactive call; ! = a repeat was not active. Unless noted, no stated cut-off is given here; in the data, active means activation above about 30%; inactive means the rest.

N#CC1=C(N)OC2=C(CC/C2=C\c2ccc(F)cc2)C1c1ccc(F)cc1 (stereo unspecified)	TRHR ag 42, D1 ag 235, D1 antag -58
CCOC(=O)C1CCN(C(=O)c2ccc(N3CCCC3=O)cc2)CC1	TRHR PAM 34
COc1cc(O)oc1C=Nc1ccc(Oc2ccccc2)cc1	none
CCOC(=O)/C=c1\s/c(=C\c2ccccc2C)c(=O)n1CC(=O)NCc1ccc2c(c1)OCO2	D1 antag -57
O=C(Nc1ccnn1C1CCN(Cc2ccc(Cl)cc2)CC1)C1CCCC1	none
COc1cc(OC)c(NC(=O)Cn2c(=O)nc(-c3ccccc3)c3ccccc32)cc1Cl	none
Brc1ccc(CNc2ccc3ncccc3c2)cc1	D1 antag -41
O=C1/C(=C\c2c(NCCOCCO)nc3ccccn3c2=O)SC(=S)N1Cc1ccco1	TRHR ag 33, D1 ag 138
COc1cccc(Cn2nnc(C(=O)NCc3ccc(Cl)cc3Cl)c2N)c1	none
COc1ccccc1CNC(=O)c1ccc(CS(=O)(=O)c2ccccc2C)o1	D1 ag 31!, D1 antag -38!
CC(C)(C)c1ccc(C(=O)NC(=S)Nn2cnnc2)cc1	D1 antag -32
CC(=O)c1cccc(NC(=O)COC(=O)[C@@H](NC(=O)OCc2ccccc2)C(C)C)c1	D1 antag -95.3
COc1ccccc1CNC(=O)OCc1nccnc1C(=O)Nc1ccc(Br)cn1	D1 antag -35.4
Cc1ccc(S(=O)(=O)Nc2cc3c(cc2N2CCOCC2)n(C)c(=O)n3C)cc1	none
Cc1ccc(CNc2oc(-c3ccco3)nc2C#N)cc1	D1 antag -37
CCOC(=O)c1ccc(Nc2nc3nonc3nc2Nc2cccc(C)c2C)cc1	D1 antag -39
CCCn1c(=O)[nH]c(=O)c2c1nc(-c1cc([N+](=O)[O-])ccc1Cl)n2CCOC	none
Cc1ccccc1CNC(=O)Nc1ccc2c(c1)N(C)C(=O)c1ccccc1S2	D1 antag -38.5
CNC(=S)N/N=C(\C)c1ccc(Cl)c(Cl)c1	none
COc1ccc(OCc2cc(C(=O)N3CCCC(O)C3)no2)c2ccccc12 (stereo unspecified)	none
Cc1ccc(C(=O)NNC(=O)c2ccc(NS(=O)(=O)c3cccs3)cc2)o1	TRHR PAM 32
O=C(NC(=S)NNC(=O)[C@H]1C[C@@H]1c1ccccc1)c1ccc(F)cc1	D1 ag 91
CC(C)C(=O)NCCSc1c[nH]c2ccccc12	D1 antag -86.6
CC(=O)Nc1sc2c(c1C#N)CCC(C)C2 (stereo unspecified)	none
C[C@@H](NC(=O)c1[nH]cnc1C(=O)Nc1ccccc1)c1ccccc1	TRHR PAM 36 (no result: D1 antag)
COc1ccc(NC(=O)CN(C)C(=O)c2ccccc2OCC(=O)Nc2cccc(C(F)(F)F)c2)cc1	D1 antag -33
O=C(NC1CCCCC1)N(Cc1nc2ccccc2c(=O)[nH]1)C1CCCCC1	none
CCOC(=O)c1c(C)[nH]c(CCC(=O)Nc2ccc(N(CC)CC)cc2C)c1C	none
Cc1cc(C(=O)NC(C)C2CC2)c(Cl)cc1Cl (stereo unspecified)	none
C/C(=N\NC(=O)c1cc(C)oc1C)c1ccc(C)c([N+](=O)[O-])c1	none
Cc1ccccc1C(=O)N1N=C(c2ccc(NS(C)(=O)=O)cc2)CC1c1cccs1 (stereo unspecified)	none
O=C(Nc1ccc(OC(F)F)c(Cl)c1)Nc1ccc2c(c1)OCO2	D1 antag -36
O=C(NCCc1ccc(Cl)cc1)c1ccc2c(c1)N(Cc1ccc(F)cc1Cl)C(=O)CS2	none
CN(C)S(=O)(=O)c1cccc(NC(=S)N/N=C/c2cc(Br)ccc2O)c1	D1 ag 47
CCc1nnc(SCC(=O)Nc2ccc(N3CCOCC3)cc2)o1	none
CN1CCN(c2ccc(-c3nc(-c4ccccc4)no3)cc2[N+](=O)[O-])CC1	D1 antag -38
C[C@@H]1CN(S(=O)(=O)c2ccc3c(c2)OCCO3)CCN1S(=O)(=O)c1c(F)cccc1F	D1 antag -33
CC(=O)Oc1c(/C=C(\C#N)C(N)=O)[nH]c2ccccc12	D1 ag 52.8
Cc1ccc(S(=O)(=O)N(CC(=O)Nc2cccc(C(F)(F)F)c2)C(=O)N2CCN(C)CC2)cc1	D1 antag -38
CCOc1ccccc1C(=O)NC1CC2CCCC(C1)N2Cc1ccc(C)cc1 (stereo unspecified)	D1 antag -51
CSc1ncc(Cl)c(C(=O)Nc2nnc(SC)s2)n1	none
O=C(Nc1ccc(C(=O)NCCCN2CCN(c3ccccc3)CC2)cc1)C1=CSCCO1	D1 ag 36, D1 antag -39
CCCNC(=S)N1CCN(c2nc(-c3ccc(C)cc3)cs2)CC1	D1 antag -35.0
CCN=C1SC(CC(=O)NCc2ccccc2)C(=O)N1CC (stereo unspecified)	none
CCCSc1oc(-c2ccco2)nc1S(=O)(=O)c1ccc(C)cc1	none
COC(=O)c1ccccc1NC(=O)CCC(=O)N1CCSc2ccccc21	none
CCCCCOc1ccc(Cn2c(=O)oc3ccccc32)cc1	none
Clc1cccc(/C=N/N2CCN(Cc3ccccc3)CC2)c1	D1 antag -32.5
Cc1nc(NCCc2ccccc2)c2nnn(Cc3ccccc3Cl)c2n1	none
Cc1ccc(NC(=O)CCn2c(=O)c3cccn3c3ccccc32)cc1C	D1 antag -37!
COc1ccc(S(=O)(=O)NCc2cn3c(C)csc3n2)cc1F	D1 antag -49
Fc1ccc(C2=CC(c3ccc(Br)o3)n3ncnc3N2)cc1 (stereo unspecified)	none
COCCCNC(=O)c1ccc(Cn2c(=O)c3ccccc3n(Cc3ccc(C)cc3)c2=O)cc1	none
CN1C(=O)c2ccccc2Sc2ccc(NC(=O)NCc3ccc(Cl)cc3)cc21	none
O=C(Nc1ccc(Nc2ccccc2)cc1)c1ccco1	none
CN(C)c1ccc(/C=C2\C(=N)N3N=C(CC(=O)N4CCCCC4)SC3=NC2=O)cc1	TRHR ag 31, D1 ag 37
COc1ccccc1N1CCN(S(=O)(=O)CCNC(=O)COc2ccccc2F)CC1	none
Cc1cccc(NC(=O)CSc2nnc(-c3ccco3)o2)c1C	none
Cc1ccc(N=Nc2[nH]c3ccccc3c2O)cc1	D1 ag 52
C/C(=N\NC(=O)c1cccc(N/N=C(\C)c2ccc([N+](=O)[O-])cc2)c1)c1ccc([N+](=O)[O-])cc1	D1 antag -38
